Results reported in the supplement of paper PMC6897291.

System: U-2932
Assay: growth inhibition by drug alone (1 - RLU/untreated control) (fraction); higher = stronger inhibition
Conditions: 177Lu-lilotomab satetraxetan 0 ug/ml
Method: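 U-2932 ABC-DLBCL cells were pretreated or not for 18 h with 1 ug/ml 177Lu-lilotomab satetraxetan (600 MBq/mg), washed and seeded (3000 cells/well) on 384-well plates pre-printed with the Selleck Cambridge Cancer Compound library. Viability was read by RealTime-Glo luminescence on days 3-6 after seeding. Effect = 1 - RLU/mean RLU of the 48 untreated no-drug control wells per plate; Bliss score = (M-E)/(1-Fa), with E the expected Bliss-additive effect.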

SMILES	growth inhibition by drug alone (10 nM, time (day): 3)	growth inhibition by drug alone (10 nM, time (day): 4)	growth inhibition by drug alone (10 nM, time (day): 5)	growth inhibition by drug alone (10 nM, time (day): 6)	growth inhibition by drug alone (1000 nM, time (day): 3)	growth inhibition by drug alone (1000 nM, time (day): 4)	growth inhibition by drug alone (1000 nM, time (day): 5)	growth inhibition by drug alone (1000 nM, time (day): 6)
CC(O)(CS(=O)(=O)c1ccc(F)cc1)C(=O)Nc1ccc(C#N)c(C(F)(F)F)c1 (stereo not given) [Bicalutamide (Casodex)]	0.0907	0.0654	-0.0744	-0.0699	-0.0505	-0.00664	-0.0598	-0.262
N.N.[Cl][Pt][Cl] [Cisplatin]	0.0383	0.00908	-0.0126	0.00453	-0.0314	-0.0428	-0.0416	0.0312
C=C1C[C@@H]2[C@H](CC[C@]3(C)C(=O)CC[C@@H]23)[C@@]2(C)C=CC(=O)C=C12 [Exemestane]	0.0753	0.00319	-0.0809	-0.0708	-0.0344	-0.0359	-0.1	0.0186
CC(=O)Nc1ccc(OC[C@](C)(O)C(=O)Nc2ccc([N+](=O)[O-])c(C(F)(F)F)c2)cc1 [Andarine (GTX-007)]	0.0764	0.0433	-0.0579	-0.0688	0.0614	0.0399	-0.0394	0.0038
Cn1cc(C2=C(c3cn(C4CCN(Cc5ccccn5)CC4)c4ccccc34)C(=O)NC2=O)c2ccccc21	-0.0338	-0.0583	-0.0539	0.0229	-0.144	-0.131	-0.13	-0.0775
